Screens: PubChem, several laboratories
Sampled rows, rich in hits. Any-hit rate of the full collection: about 5.1%.
CRFR2-BP ag: CRF-BP/CRF-R2 complex agonism; HEK293 CRF-R2/CRF-BP, calcium dye fluorescence (FLIPR); percent of saturating CRF peptide response; activation, % at 13.2 µM; actives 0.46% (n = 350,000); AID 588473;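 active = activation of at least 50%, plus an integration ratio under a set limit after plate pattern correction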
ANO1 activ: mouse TMEM16A channel activation, primary screen; Q8BHY3; HEK293 TMEM16A/YFP-H148Q/I152L, iodide quench fluorescence; active compounds read low; B-score at 10 µM; actives 0.3% (n = 340,000);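 active = fluorescence-ratio B-score plate-corrected deviation score at least 3 library SD below zero, with starting fluorescence score within 5 deviations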;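 also: channel opened by trigger with iodide after compound preincubation; score built on the fluorescence ratio of max minus min over baseline; more negative score means more quench and so TMEM16A activation or potentiation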
MPTP inh: inhibitors of mitochondrial permeability transition pore | isolated mouse mitochondria, Ca2+ swelling absorbance, 30 min | inhibition, % at 10 µM | AID 602449 | actives 1.4% (n = 360,000);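 active = inhibition of 50% or more, scaled per plate between neutral and stimulator controls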
TMEM16A inh: mouse TMEM16A channel inhibition, primary screen; AID 588511; actives 1.2% (n = 310,000); normalized B-score (activity score, 25-100; higher = stronger inhibition) at 10 µM; HEK293 TMEM16A/YFP iodide influx fluorescence, ionomycin; Q8BHY3;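 active = ratio plate-corrected score three or more library SD toward inhibition, starting fluorescence score within five deviations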;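 also: score derived from kinetic fluorescence span divided by baseline fluorescence per well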
NR3A LBD binder: NR3A (human) ligand-binding domain modulation. NR3A LBD differential scanning fluorimetry, Tm shift; 0% = protein alone, 100% = glycine-bound protein. Tm shift relative to glycine control, % at 25 µM. actives 2.5% (n = 340,000);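 active = melting temperature shift of at least 10% of the positive control shift, at one fixed dose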
CRFR2-BP antag: antagonists of CRF-binding protein/CRF-R2 receptor complex; HEK293 CRF-R2/CRF-BP, CRF-induced calcium fluorescence; inhibition, % at 11.8 µM; actives 0.59% (n = 350,000);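 active = inhibition of the ligand-induced calcium signal above about 50% at the single tested concentration, limit read from the data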
TMEM16A reconf: reconfirmed blocker of mouse TMEM16A calcium-activated chloride channel. AID 652189. inhibition, % at 10 µM. HEK293 TMEM16A/YFP-H148Q, iodide quench fluorescence; ionomycin added to raise cell calcium. actives 39% (n = 2,300). shares compounds with TMEM16A inh;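 active = mean duplicate percent inhibition, scaled so buffer wells are 0 and the reference blocker 100, over three buffer SD above buffer mean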
HEK293 Ca mobil: counter-screen for TMEM16A inhibitors: effect on calcium mobilization; shares compounds with TMEM16A inh; TMEM16A/YFP HEK293, Fluo4 calcium mobilization; calcium response (% of ionomycin), % at 10 µM; actives 2% (n = 2,300);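 active = duplicate-averaged calcium signal over 20% of the ionomycin maximum, relative to buffer baseline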;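 also: each well's signal is peak minus trough fluorescence divided by its pre-addition baseline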
Parental YFP cnt: counter-screen for TMEM16A inhibitors: effect in parental YFP-HEK293 cells; YFP ratio F(max-min)/F0 at 10 µM; 2,300 tested, under 10 active; iodide YFP quench, ionomycin; AID 652233; shares compounds with TMEM16A inh;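 active = yellow fluorescent protein signal ratio exceeding the buffer control mean by over 5 SD of those controls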;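 also: ratio is mean of duplicate wells from kinetic YFP trace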
ClC-1 inh: blocks the rat ClC-1 voltage-dependent chloride channel; ratio percent, % at 10 µM; 2,300 tested, under 10 active; CHO ClC-1-YFP, iodide influx fluorescence quench; iodide control reads 0, buffer control 100; shares compounds with TMEM16A inh;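 active = duplicate-mean ratio percent above the mean of iodide-only control wells, which defines zero, plus 5 of their SD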;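 also: higher percent means stronger block of ClC-1 iodide influx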
Target sequence (P35524 whole entry, looked up): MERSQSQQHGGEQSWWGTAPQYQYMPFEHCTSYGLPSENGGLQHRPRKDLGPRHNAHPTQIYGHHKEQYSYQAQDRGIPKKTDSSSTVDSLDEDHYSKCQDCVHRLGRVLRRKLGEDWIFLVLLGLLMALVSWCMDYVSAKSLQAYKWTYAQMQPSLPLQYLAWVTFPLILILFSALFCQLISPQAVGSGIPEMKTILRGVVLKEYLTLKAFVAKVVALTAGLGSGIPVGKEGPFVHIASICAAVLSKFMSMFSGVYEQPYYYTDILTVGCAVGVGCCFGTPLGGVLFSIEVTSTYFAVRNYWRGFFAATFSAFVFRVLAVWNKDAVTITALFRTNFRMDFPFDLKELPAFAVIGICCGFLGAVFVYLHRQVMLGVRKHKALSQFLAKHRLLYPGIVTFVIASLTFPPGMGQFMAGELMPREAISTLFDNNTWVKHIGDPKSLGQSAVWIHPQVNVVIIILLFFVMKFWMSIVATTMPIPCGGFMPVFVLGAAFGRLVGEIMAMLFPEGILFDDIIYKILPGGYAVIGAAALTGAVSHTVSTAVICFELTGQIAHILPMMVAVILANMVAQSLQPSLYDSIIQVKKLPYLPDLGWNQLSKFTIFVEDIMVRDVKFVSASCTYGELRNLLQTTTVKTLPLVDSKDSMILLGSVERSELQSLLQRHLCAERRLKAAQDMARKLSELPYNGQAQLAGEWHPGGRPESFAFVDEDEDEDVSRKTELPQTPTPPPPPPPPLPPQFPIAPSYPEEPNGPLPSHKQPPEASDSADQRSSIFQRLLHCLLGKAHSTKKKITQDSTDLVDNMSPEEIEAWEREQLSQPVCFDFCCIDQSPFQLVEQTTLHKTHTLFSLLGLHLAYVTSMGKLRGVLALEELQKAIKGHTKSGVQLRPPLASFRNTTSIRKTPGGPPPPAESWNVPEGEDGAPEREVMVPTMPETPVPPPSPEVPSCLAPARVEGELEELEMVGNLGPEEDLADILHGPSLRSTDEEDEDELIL
Numbers stand for hits; i = inactive; nt = no result given.

SMILES	CRFR2-BP ag	ANO1 activ	MPTP inh	TMEM16A inh	NR3A LBD binder	CRFR2-BP antag	TMEM16A reconf	HEK293 Ca mobil	Parental YFP cnt	ClC-1 inh
COc1cc(/C=C2/CCC/C(=C\c3cc(O)c(OC)c(Cl)c3)C2=O)cc(Cl)c1O	i	i	i	i	i	i	i	i	i	i
CCOc1ccc(OCc2ccc(C(=O)OCc3ccccn3)o2)cc1	i	i	i	100	i	i	i	i	i	i
Clc1ccc(Cn2cnc3ccccc32)cc1	i	i	i	100	i	i	23.0%	i	i	i
CCOC(=O)CC(=O)CSc1nc2c(sc(=S)n2-c2ccc(C)c(C)c2)c(=O)[nH]1	i	nt	i	25	i	i	i	i	i	i
COC(=O)COc1ccc(S(=O)(=O)Nc2ccc3c(c2)OCCO3)cc1Cl	i	i	i	25	i	i	46.5%	i	i	i
COc1ccc(CN2C(=O)c3ccccc3C(/C=N\OCc3ccc(C)cc3)C2=O)cc1 (configuration not stated)	i	i	i	i	i	i	26.0%	i	i	i
CC(=O)Nc1cc(-c2ccc(C(=O)NC3CC3)cc2)cn2c(-c3ccc(F)c(Cl)c3)cnc12	nt	nt	i	nt	nt	nt	nt	nt	nt	nt
COc1cccc(C2/C(=C(/O)c3ccc4c(c3)OCO4)C(=O)C(=O)N2CCN2CCOCC2)c1 (configuration not stated)	i	i	i	i	i	i	nt	nt	nt	nt
CC1CN(C(=O)C(C)OC(=O)c2ccc3ncsc3c2)CC(C)O1 (configuration not stated)	i	i	i	nt	i	i	nt	nt	nt	nt
COc1ccc(/C=C/C(=O)OCC(=O)NC(=O)NC(C)(C)C)cc1	i	i	i	i	i	i	nt	nt	nt	nt
COc1ccccc1N1CCN(S(=O)(=O)CCNC(=O)C2CC2)CC1	i	i	i	i	i	i	nt	nt	nt	nt
CC(NC(=O)Cn1cc2c(n1)CCCCC2)c1ccccc1 (configuration not stated)	i	i	i	25	i	i	i	i	i	i
O=C(Nc1nnc(CSCc2ccc(Cl)cc2)s1)c1cccc([N+](=O)[O-])c1	i	i	i	25	19	i	i	i	i	i
CN1C(=O)c2cccc(NCCCN3C(=O)c4ccccc4C3=O)c2C1=O	i	i	i	i	i	i	nt	nt	nt	nt
CCOC(=O)c1c(C)n(CC(COC(C)=O)OC(C)=O)c2ccc(OC(C)=O)cc12 (configuration not stated)	i	i	i	25	i	i	i	i	i	i
COC(=O)c1cn(CCOc2ccccc2OC)c2ccccc12	i	i	i	25	i	i	i	i	i	i
CCOC(=O)c1ccc(NC(=O)Nc2ncc(Cl)cc2Cl)cc1	nt	nt	nt	i	nt	nt	nt	nt	nt	nt
COCCn1c(SCC(=O)N(C)C2CCS(=O)(=O)C2)nc2ccccc2c1=O (configuration not stated)	i	i	i	i	i	i	nt	nt	nt	nt
Cc1cccc(OCC(=O)NNc2c3ccccc3nc3ccccc23)c1	i	i	i	25	i	i	i	i	i	i
CCCCOC(=O)n1c(=O)oc2ccc(S(=O)(=O)N3CCCCC3)cc21	i	i	i	25	i	i	20.0%	i	i	i
Cc1nc2ccc(NC(=O)c3sccc3C)cc2s1	i	i	i	25	32.4	i	i	i	i	i
O=C(Nc1ccc2c(c1)OCCO2)c1c(Cl)cccc1Cl	i	nt	i	nt	nt	i	nt	nt	nt	nt
COc1cccc(C2=CC(c3cccc(OC)c3OC(F)F)n3nnnc3N2)c1 (configuration not stated)	i	i	i	100	i	i	i	i	i	i
Cc1noc(C)c1COC(=O)[C@H](C)NS(=O)(=O)c1ccc(Cl)c(Cl)c1	i	i	i	i	i	i	nt	nt	nt	nt
COC(=O)c1ccc(CSc2nnnn2-c2ccccc2)o1	i	i	i	100	i	i	i	i	i	i
SMILES	CRFR2-BP ag	ANO1 activ	MPTP inh	TMEM16A inh	NR3A LBD binder	CRFR2-BP antag	TMEM16A reconf	HEK293 Ca mobil	Parental YFP cnt	ClC-1 inh
Cc1ccc(OC(=O)N(C)C[C@@H]2OCc3cn(nn3)CCCC(=O)N([C@@H](C)CO)C[C@H]2C)cc1	i	nt	i	nt	nt	i	nt	nt	nt	nt
COc1ccc(C(=O)NNC(=S)NC(=O)c2ccco2)cc1	i	i	i	i	i	i	nt	nt	nt	nt
Cc1cc2cc(CNC(=O)C3CC3)ccc2n1C	i	i	i	100	i	i	i	i	i	i
Nc1ccc(CCS(N)(=O)=O)cc1	i	i	i	25	i	i	i	i	i	i
CC1=NN(c2ccccc2)C(=O)/C1=C\c1sccc1C	i	i	i	i	i	i	nt	nt	nt	nt
O=C(Nn1c(-c2ccc(Br)cc2)nc2ccccc2c1=O)c1ccc([N+](=O)[O-])cc1	i	i	i	25	i	i	i	i	i	i
CCc1ccc2c(c1)C1(NN=C(c3ccc(C)cc3)S1)C(=O)N2 (configuration not stated)	i	i	i	i	i	i	nt	nt	nt	nt
COc1ccc(NC(=O)N2CCCC2)cc1OC	i	i	i	25	i	i	i	i	i	i
C=CCOc1ccc(/C=C2\SC(=S)N(NS(=O)(=O)c3ccc(C)cc3)C2=O)cc1	i	i	i	100	i	i	72%	i	i	i
COc1cc(Cl)cc(CN2CCC(CCC(=O)NC3CC3)CC2)c1OC	i	i	i	i	i	i	nt	nt	nt	nt
COCCN1CCN(c2cc(-c3ccccc3)nc3cc(-c4cccc(F)c4)nn23)CC1	i	i	i	100	i	i	i	i	i	i
Cc1nc(N)nc(N)c1Oc1ccc(Cl)cc1	i	i	i	nt	i	i	nt	nt	nt	nt
Cc1ccc(C(c2sc3ncnn3c2O)N2CCC(C)CC2)cc1 (configuration not stated)	i	i	i	i	i	i	nt	nt	nt	nt
CCNS(=O)(=O)c1ccc(NC(=O)Nc2cc(C)ccc2OC)cc1	i	i	i	25	20	i	i	i	i	i
CCC(C)(C)NC(=O)C(c1ccccc1Cl)N(Cc1cccnc1)C(=O)CCC(=O)Nc1cc(C)on1 (configuration not stated)	i	i	i	i	i	i	nt	nt	nt	nt
Cc1ccc(-n2c(SCc3ccc([N+](=O)[O-])cc3)nc3ccccc3c2=O)cc1	i	i	i	25	i	i	i	i	i	i
